Screening results from PubChem BioAssay.
A selection: hits, their analogues and other compounds. The true share with any hit is near 0.5%.
E coli growth-1: blocks Escherichia coli growth. OD600, 23 h; hits give low values. 330,000 tested, 0.21% active. OD600 absorbance (concentration not given with the values). AID 1053175;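 active = OD600 absorbance below the run mean of sample wells minus 3.6 SD, in any replicate, cut at about 0.56 in these data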
phage Ecoli inh: E. coli growth loss with phage present; growth absorbance; inhibition, % at 11.9 µM; 360,000 tested, 0.26% active; AID 651602; in the data active = inhibition above about 11%
Tat export inh: blocks Tat-dependent protein export in E. coli | inhibition, % at 10 µM | E. coli MC4100 TorA-mCherry Tat export, fluorescence | 340,000 tested, 0.036% active;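 active = mean replicate inhibition at least 50% and at least half of replicates individually reaching 50%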;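 note: exported cargo escapes ClpAP degradation while cytoplasmic cargo is degraded and loses fluorescence; 0% = median of neutral control wells and 100% = median of NaSCN control wells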
AddAB inh: less growth of phage-infected E. coli with AddAB. AID 435030. inhibition, % at 11.9 µM. 330,000 tested, 0.29% active. E. coli expressing H. pylori AddAB, absorbance growth; in the data active = inhibition above about 12%;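 note: 0% = vehicle wells of infected cells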
E coli growth-2: bacterial growth inhibition, counter-screen for AddAB inhibitors. E. coli V3065 growth, OD600 absorbance, 18 h. inhibition, % at 11.9 µM. 330,000 tested, 0.27% active;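 active = inhibition above the campaign's mean inhibition across all tested compounds plus 3 SD, cut at about 9.9% in these data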;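 note: uninfected addAB+ strain grown without phage in ampicillin broth; 0% = DMSO wells and 100% = ciprofloxacin 0.95 µg/ml wells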
AddAB confirm: confirmation screen: growth loss of phage-infected E. coli expressing H. pylori AddAB; shares compounds with AddAB inh; inhibition, % at 11.9 µM; 880 tested, 64% active; E. coli V3065 expressing H. pylori AddAB, T4 phage, OD; T4 phage with gene 2 nonsense mutations;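 active = mean inhibition above a set limit taken from the earlier primary screen, cut at about 13% in these data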;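 note: higher means less bacterial growth since AddAB block lets phage replicate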
RecBCD counter: counter-screen: growth loss of RecBCD+ E. coli with mutant T4 phage; shares compounds with AddAB inh; E. coli V66 + mutant T4 phage, OD growth; inhibition, % at 11.9 µM; 880 tested, 73% active; AID 488955;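 active = mean inhibition above the mean of solvent-only control wells plus 3 SD, cut at about 4% in these data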;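 note: optical density read after an 18 h incubation at 37 °C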
bact viab count: reduces bacterial viability, AddAB inhibitor counter-screen; shares compounds with AddAB inh; absorbance (AddAB counterscreen); inhibition, % at 11.9 µM; 880 tested, 35% active; in the data active = inhibition above about 25%
Numbers without * were called inactive; nt = not tested or not shown.

SMILES	E coli growth-1	phage Ecoli inh	Tat export inh	AddAB inh	E coli growth-2	AddAB confirm	RecBCD counter	bact viab count
Cc1cccc(-n2ncc3c(N4CCC5(CC4)OCCO5)ncnc32)c1	0.74	2	-4	32*	5	3	0	-1
COc1cc2nc(N(C)C)nc(N)c2cc1OC	0.76	0	-4	1	-2	nt	nt	nt
COc1ccc(NC(=O)CSc2nc3ncccc3[nH]2)cc1OC	0.7	5	-9	13*	3	-2	4	1
COc1cc(OC)nc(Oc2cc(C=NO)ccc2OC)n1	0.7	nt	nt	nt	nt	nt	nt	nt
O=[N+]([O-])c1cc(-c2ncccn2)cs1	0.6	10	-1	17*	13*	100*	8.6*	27*
CC1CCN(C(=O)CCC(=O)N2CC(C)Oc3ccccc32)CC1 (configuration not stated)	0.73	3	-10	99*	32*	-3	1	-2
CC(=O)CC1c2ccccc2S(=O)(=O)N1C1CCCCC1 (configuration not stated)	0.67	nt	nt	nt	nt	nt	nt	nt
Cc1c(OC(C)C(=O)NCC(O)c2ccccc2)ccc2c3c(c(=O)oc12)CCC3 (configuration not stated)	0.68	1	2	34*	28*	-6	-1	-3
COc1c(N2CCNC(C)C2)c(F)cc2c(=O)c(C(=O)O)cn(C3CC3)c12 (configuration not stated)	0.061*	nt	nt	100*	102*	101*	101*	103*
Cc1noc(C)c1NC(=O)Nc1ccc2c(c1)C(=O)N(C(C)CO)CC(C)C(CN(C)S(=O)(=O)c1ccccc1)O2 (configuration not stated)	0.71	nt	nt	nt	nt	nt	nt	nt
CCCC12CN3CCN(CC(C3)C1=NNC(=O)c1ccc(C(C)(C)C)cc1)C2	0.67	nt	nt	nt	nt	nt	nt	nt
O=C(O)c1cccc(NN=CC2=C(Cl)c3cc(Cl)ccc3SC2)c1	0.61	nt	nt	nt	nt	nt	nt	nt
Cc1cc(NC(=O)c2cc(C)on2)no1	0.72	1	-15	-1	0	nt	nt	nt
COC(C)(C)[C@]12CC(O)(c3ccccc3)ON1C1CCCCC1N2O (some centres not stated)	0.66	nt	nt	nt	nt	nt	nt	nt
O=c1c2cc([N+](=O)[O-])ccc2sn1-c1ccccc1	nt	4	nt	nt	nt	nt	nt	nt
CCC[C@@H](CN1CCC[C@H]1CN1C(N)=NC[C@@H]1Cc1ccccc1)N1C[C@@H]([C@H](C)CC)N(CCCC2CCCC2)C1=N	nt	nt	96*	26*	22*	14*	13*	11
Nc1ncnc2c1ncn2[C@@H]1O[C@H](CO)[C@@H](O)[C@@H]1O	nt	4	-6	2	0	nt	nt	nt
O=C(Cn1ccc(C(F)(F)F)n1)Nc1cccc(S(=O)(=O)N2CCCCC2)c1	0.65	5	-1	35*	24*	-5	-1	-2
CC(NC(=S)NC1CCCCC1)C(c1cccs1)N1CCOCC1 (configuration not stated)	0.69	-2	3	3	1	nt	nt	nt
O=C(Nc1nc2ccccc2s1)c1ccc([N+](=O)[O-])o1	0.66	3	-11	5	6	nt	nt	nt
COc1cccc(OCc2cc(C=NNC(=O)c3ccn[nH]3)ccc2OC)c1	0.76	nt	nt	nt	nt	nt	nt	nt
CCCc1cc(C(=O)Nc2cc(C)on2)no1	0.63	2	3	100*	96*	1	3	3
NC(=S)N/N=C/c1ncc(C(F)(F)F)cc1Cl	nt	nt	-4	23*	18*	18*	18*	18
NNC(=O)c1cccc(Cn2cc(Br)c([N+](=O)[O-])n2)c1	0.64	9	-3	27*	24*	97*	12*	67*
CCCC(=O)Nc1ccc(C(=O)N/N=C/c2ccc([N+](=O)[O-])o2)cc1	nt	10	-21	18*	22*	100*	12*	28*
SMILES	E coli growth-1	phage Ecoli inh	Tat export inh	AddAB inh	E coli growth-2	AddAB confirm	RecBCD counter	bact viab count
Cc1ccnc2c1ccc1c(C)ccnc12	0.28*	nt	8	39*	37*	70*	25*	20
CCn1cc(C(=O)O)c(=O)c2cnc(N3CCN(C(=S)Nc4ccc(F)cc4)CC3)nc21	0.6	-3	nt	18*	25*	25*	1	10
NC(=O)c1ccc(C(=O)NN=Cc2cccc(Oc3ccccc3)c2)cc1	0.73	nt	nt	nt	nt	nt	nt	nt
Cc1ccccc1COCC(CC(C)C)N1CCN(C(=O)c2cccc(C(F)(F)F)c2)CCC1=O (configuration not stated)	0.7	nt	nt	nt	nt	nt	nt	nt
Cc1nc2oc3c(=O)[nH]cnc3c2c2c1COC(C)(C)C2	0.68	0	0	31*	-1	-1	0	-3
CCOc1ccc(OCC(=O)Nc2ccccc2C(F)(F)F)cc1	0.71	4	2	-1	0	nt	nt	nt
C=CCOC(=O)C1=CC(c2ccc3c(c2)OCO3)CC(OCCCCO)O1 (configuration not stated)	0.67	nt	nt	nt	nt	nt	nt	nt
CC(=O)N1N=C(c2cccc(NS(C)(=O)=O)c2)CC1c1cccs1 (configuration not stated)	0.68	3	-6	0	-2	nt	nt	nt
COC(=O)/C(=C\c1ccc([N+](=O)[O-])o1)NC(=O)c1ccccc1	0.71	2	2	1	1	nt	nt	nt
CCCCCCCCC[n+]1cccc2c3ccccc3ccc21	0.49*	nt	-12	15*	16*	9	6.6*	7
O=C(Nc1ccc2ccccc2c1)C1CC1C(NP(=O)(c1ccccc1)c1ccccc1)c1ccccc1 (configuration not stated)	0.69	nt	nt	nt	nt	nt	nt	nt
Cn1cnc(Sc2ncnc3nc[nH]c23)c1[N+](=O)[O-]	nt	11	6	26*	17*	53*	10*	33*
CC(C)CC(=O)Nc1ccccc1N1CCN(c2ccccc2)CC1	0.66	0	8	15*	7	-4	0	-5
CCN1CCN(C2=C(NS(=O)(=O)c3ccc(Br)cc3)C(=O)c3ccccc3C2=O)CC1	0.7	7	-7	14*	11*	3	2	-2
CC(=O)c1cccc(NC(=O)CCNS(=O)(=O)c2cccc3nonc23)c1	0.68	5	-17	13*	7	6	4.5*	5
N/C(=N/OC(=O)c1ccc(Cl)cc1)c1ncc([N+](=O)[O-])s1	nt	6	-10	19*	6	43*	1	1
